Read-out in assay [1]: Signal transducer and activator of transcription 3 (Homo sapiens) (UniProt P40763)
As to the kind of experiment: LTEA_HepaRG_STAT3: Life Technologies and Expression Analysis (LTEA) Assay for Signal transducer and activator of transcription (STAT3) using HepaRG (AID 2283529). Conditions: mRNA level, 48 h; actives raise or lower the signal. An outline of the steps:
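Differentiated HepaRG cells, serum-free induction medium, dosed 48 h in duplicate, 8 half-log concentrations from 100 uM in 0.5% DMSO. STAT3 mRNA by qRT-PCR, normalised to ACTB, GAPDH, POLR2A; bidirectional fit versus DMSO.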

Read-out in assay [2]: solute carrier (SLCO1B1), SLCO1B1 (gene 10599)
As to the kind of experiment: LTEA_HepaRG_SLCO1B1: Life Technologies and Expression Analysis (LTEA) Assay for solute carrier (SLCO1B1) using HepaRG (AID 2283530). Conditions: mRNA level, 48 h; actives raise or lower the signal. Summed up:
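SLCO1B1 transcript read by qRT-PCR (Fluidigm arrays), normalized to three housekeeping genes, after 48 h chemical exposure of HepaRG cells; bidirectional concentration-response fitting versus 0.5% DMSO baseline. Eight-point half-log series, maximum 100 uM.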

Read-out in assay [3]: sulfotransferase 2A1 (SULT2A1), SULT2A1 (gene 6822)
Briefly: LTEA_HepaRG_SULT2A1: Life Technologies and Expression Analysis (LTEA) Assay for sulfotransferase 2A1 (SULT2A1) using HepaRG (AID 2283531). Conditions: mRNA level, 48 h; actives raise or lower the signal. An outline of the steps: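 HepaRG, 48 h chemical exposure, 8-pt half-log curve from 100 uM in 0.5% DMSO, duplicates. Readout: TaqMan qRT-PCR of SULT2A1 mRNA, housekeeping-normalized. Bidirectional fit vs DMSO baseline.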

Read-out in assay [4]: Transforming Growth Factor (TGFA), TGFA (gene 7039)
Briefly: LTEA_HepaRG_TGFA: Life Technologies and Expression Analysis (LTEA) Assay for Transforming Growth Factor (TGFA) using HepaRG (AID 2283532). Conditions: mRNA level, 48 h; actives raise or lower the signal. An outline of the steps: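 Differentiated HepaRG cells exposed 48 hours in serum-free induction medium, 0.5% DMSO vehicle, 8-point half-log series from 100 uM, in duplicate. TGFA mRNA by TaqMan qRT-PCR, normalised to ACTB, GAPDH, POLR2A; bidirectional fit versus DMSO.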

Read-out in assay [5]: Transforming Growth Factor (TGFB1), TGFB1 (gene 7040)
As to the kind of experiment: LTEA_HepaRG_TGFB1: Life Technologies and Expression Analysis (LTEA) Assay for Transforming Growth Factor (TGFB1) Transporter using HepaRG (AID 2283533). Conditions: mRNA level, 48 h; actives raise or lower the signal. An outline of the steps: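 qRT-PCR readout of TGFB1 transcript in HepaRG lysates, normalized to three housekeeping genes; gain or loss of signal fitted relative to 0.5% DMSO vehicle. Exposure: 48 h, 8-point curve from 100 uM, duplicate wells.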

Read-out in the next assay: TIMP1, TIMP1 (gene 7076)
Briefly: LTEA_HepaRG_TIMP1: Life Technologies and Expression Analysis (LTEA) Assay for TIMP1 using HepaRG (AID 2283534). Conditions: mRNA level, 48 h; actives raise or lower the signal. An outline of the steps: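 HepaRG, 48 h exposure, 8-pt half-log series from 100 uM in 0.5% DMSO, duplicates; TIMP1 transcript by Fluidigm qRT-PCR, housekeeping-normalized; bidirectional curve fit vs DMSO baseline.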

Read-out in assay [6]: Tumor necrosis factor receptor 1 (TNFRSF1A), TNFRSF1A (gene 7132)
Briefly: LTEA_HepaRG_TNFRSF1A: Life Technologies and Expression Analysis (LTEA) Assay for Tumor necrosis factor receptor 1 (TNFRSF1A) using HepaRG (AID 2283535). Conditions: mRNA level, 48 h; actives raise or lower the signal. Summed up: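 HepaRG, 48 h plating then 48 h chemical exposure, serum-free induction media; 8-pt CRC from 100 uM, half-log, 0.5% DMSO vehicle, duplicates. Readout: TaqMan qRT-PCR (Fluidigm), housekeeping-gene normalized; bidirectional fit vs DMSO.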

Read-out in assay [7]: Thyroid Hormone Responsive (THRSP), THRSP (gene 7069)
Briefly: LTEA_HepaRG_THRSP: Life Technologies and Expression Analysis (LTEA) Assay for Thyroid Hormone Responsive (THRSP) using HepaRG (AID 2283536). Particulars: mRNA level, 48 h; actives raise or lower the signal. An outline of the steps: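 Differentiated HepaRG cells treated 48 h in serum-free induction medium with 8 half-log concentrations up to 100 uM (0.5% DMSO), duplicates. THRSP mRNA by TaqMan qRT-PCR normalised to ACTB, GAPDH, POLR2A; bidirectional fit versus DMSO.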

Read-out in assay [8]: Cellular tumor antigen p53 (Homo sapiens) (UniProt P04637)
As to the kind of experiment: LTEA_HepaRG_TP53: Life Technologies and Expression Analysis (LTEA) Assay for Tumor Protein P53 (TP53) using HepaRG (AID 2283537). Conditions: mRNA level, 48 h; actives raise or lower the signal. An outline of the steps: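 Read-out is TP53 transcript level by microfluidic qRT-PCR, normalised to three housekeeping genes and fitted bidirectionally against DMSO. Human HepaRG cells received compounds for 48 h, highest concentration 100 uM.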

Read-out in assay [9]: UDP glucuronosyltransferase (UGT1A1), UGT1A1 (gene 54658)
Briefly: LTEA_HepaRG_UGT1A1: Life Technologies and Expression Analysis (LTEA) Assay for UDP glucuronosyltransferase (UGT1A1) using HepaRG (AID 2283538). Conditions: mRNA level, 48 h; actives raise or lower the signal. Summed up: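 HepaRG cells, 0.5% DMSO vehicle, 48 h exposure in serum-free induction medium to 8-point half-log series topping at 100 uM, in duplicate. UGT1A1 mRNA by Fluidigm qRT-PCR, normalized to ACTB/GAPDH/POLR2A; bidirectional fit versus DMSO.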

Read-out in assay [10]: UDP glucuronosyltransferase (UGT1A6), UGT1A6 (gene 54578)
Briefly: LTEA_HepaRG_UGT1A6: Life Technologies and Expression Analysis (LTEA) Assay for UDP glucuronosyltransferase (UGT1A6) using HepaRG (AID 2283539). Particulars: mRNA level, 48 h; actives raise or lower the signal. Summed up:
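qRT-PCR readout of UGT1A6 mRNA (normalized to ACTB/GAPDH/POLR2A) in differentiated HepaRG cells after 48 h chemical exposure; 8 concentrations, top 100 uM, half-log steps, 0.5% DMSO. Bidirectional curve fit relative to DMSO baseline.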

Read-out in assay [11]: X-box binding protein 1 (XBP1), XBP1 (gene 7494)
Briefly: LTEA_HepaRG_XBP1: Life Technologies and Expression Analysis (LTEA) Assay for X-box binding protein 1 (XBP1) using HepaRG (AID 2283540). Conditions: mRNA level, 48 h; actives raise or lower the signal. An outline of the steps: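 HepaRG, 48 h exposure, 8-pt half-log CRC top 100 uM, 0.5% DMSO vehicle, duplicates. Readout: TaqMan qRT-PCR of XBP1 mRNA, housekeeping-normalised (ACTB/GAPDH/POLR2A); bidirectional fit vs DMSO baseline.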

Assay [12] in a line: LTEA_HepaRG_LDH_cytotoxicity: Cytotoxicity Assessment in the Life Technologies and Expression Analysis (LTEA) Assay (AID 2283563; active means hit-call score of the fitted dose curve at least 0.9, where 1 is the maximum). Summed up:
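HepaRG (human liver line), 48 h exposure, 8-pt half-log series from 100 uM, 0.5% DMSO vehicle, duplicates. Read-out: LDH in spent medium. Positive-direction fit vs DMSO baseline.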

A short description of assay [13]: ATG_XTT_Cytotoxicity: Cytotoxicity Assessment in the Attagene TRANS-FACTORIAL HepG2 Assay (AID 2283584; active means hit-call score of the fitted dose curve at least 0.9, where 1 is the maximum). Summed up: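 XTT readout of cell number in transfected HepG2 cells, 24 h post-dosing; DMSO serves as negative control and baseline, with activity taken as loss of viability signal.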
The nature of assay [14]: TOX21_p53_BLA_p2_viability: Viability Assessment in the Tox21 HCT-116 p53 Agonism Beta-lactamase Assay, Phase 2 (AID 2283591; active means hit-call score of the fitted dose curve at least 0.9, where 1 is the maximum;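 further: compound exposure lasted 16 h at 37 °C; actives lower the ATP signal meaning cytotoxicity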). An outline of the steps: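 HCT116 p53-bla cells, 4000/well, dosed after 5 h plating (217-fold dilution of DMSO stocks) and incubated 16 h at 37C. Viability taken as cellular ATP by CellTiter-Glo luminescence after 30 min RT; signal loss marks cytotoxicity.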

The target in assay [15] is Cellular tumor antigen p53 (Homo sapiens) (UniProt P04637). Briefly: TOX21_p53_BLA_p2_ratio: Tox21 HCT-116 p53 Agonism Beta-lactamase Assay, Ratio, Phase 2 (AID 2283592; active means hit-call score of the fitted dose curve at least 0.9, where 1 is the maximum). Summed up:
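In this cell-based reporter format, HCT116 cells were dosed with chemicals delivered from DMSO by 217-fold dilution and incubated 16 h at 37C. Emission at 460 and 530 nm after 2 h CCF4-AM loading provided the ratio, fitted upward versus DMSO.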

For assay [16] the target is unchanged. Briefly: TOX21_p53_BLA_p3_ratio: Tox21 HCT-116 p53 Agonism Beta-lactamase Assay, Ratio, Phase 3 (AID 2283596; active means hit-call score of the fitted dose curve at least 0.9, where 1 is the maximum). An outline of the steps:
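HCT116 p53-bla cells (4000/well) given compound in DMSO (217-fold dilution) after 5 h, incubated 16 h at 37C. CCF4-AM substrate 2 h at room temperature; 460/530 nm emission ratio, gain fitted against DMSO.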

A short description of assay [17]: TOX21_p53_BLA_p4_viability: Viability Assessment in the Tox21 HCT-116 p53 Agonism Beta-lactamase Assay, Phase 4 (AID 2283597; active means hit-call score of the fitted dose curve at least 0.9, where 1 is the maximum;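 further: hits lower the luminescence signal meaning cytotoxicity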). Summed up: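 We seeded HCT116 p53 reporter cells at 4000/well and waited 5 h. We then added compounds in DMSO at a 217-fold dilution and incubated for 16 h. Viability was read as CellTiter-Glo luminescence after 30 min at RT.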
Read-out in assay [18]: succinate dehydrogenase complex iron sulfur subunit B (SDHB), SDHB (gene 6390)
As to the kind of experiment: LTEA_HepaRG_SDHB: Life Technologies and Expression Analysis (LTEA) Assay for succinate dehydrogenase complex iron sulfur subunit B (SDHB) using HepaRG (AID 2283528). Conditions: mRNA level, 48 h; actives raise or lower the signal. An outline of the steps:
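Readout is SDHB transcript level by qRT-PCR, normalised to three housekeeping genes and fitted bidirectionally against 0.5% DMSO vehicle. Human HepaRG cells were treated for 48 h at up to 100 uM.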

Assay [19] in a line: TOX21_p53_BLA_p3_viability: Viability Assessment in the Tox21 HCT-116 p53 Agonism Beta-lactamase Assay, Phase 3 (AID 2283593; active means hit-call score of the fitted dose curve at least 0.9, where 1 is the maximum;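 further: cells exposed to compound for 16 h before reading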). Summed up:
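HCT116 cells, 4000/well, dosed 5 h after plating by pin transfer (217-fold dilution from DMSO stock) and incubated 16 h at 37C, 5% CO2. Viability read as ATP luminescence with CellTiter-Glo after 30 min at room temperature.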

Inconclusive results are not listed. Calls of active or inactive are those of the source. How the source made its calls, unless noted: active means hit-call score of the fitted dose curve at least 0.9, where 1 is the maximum; inactive means score below 0.9.

Sequence of Cellular tumor antigen p53 (Homo sapiens) (P04637 whole entry, looked up): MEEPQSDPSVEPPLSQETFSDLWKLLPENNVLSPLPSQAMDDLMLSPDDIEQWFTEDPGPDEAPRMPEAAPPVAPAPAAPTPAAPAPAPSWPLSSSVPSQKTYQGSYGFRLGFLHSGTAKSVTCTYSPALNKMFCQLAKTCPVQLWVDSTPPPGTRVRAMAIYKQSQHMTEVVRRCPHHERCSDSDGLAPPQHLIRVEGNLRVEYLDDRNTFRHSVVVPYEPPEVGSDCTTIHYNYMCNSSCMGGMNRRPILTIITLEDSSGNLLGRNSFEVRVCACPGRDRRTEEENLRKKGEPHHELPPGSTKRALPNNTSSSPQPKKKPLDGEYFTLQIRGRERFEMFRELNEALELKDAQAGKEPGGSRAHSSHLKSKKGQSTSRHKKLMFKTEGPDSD
Sequence of Signal transducer and activator of transcription 3 (Homo sapiens) (P40763 whole entry, looked up): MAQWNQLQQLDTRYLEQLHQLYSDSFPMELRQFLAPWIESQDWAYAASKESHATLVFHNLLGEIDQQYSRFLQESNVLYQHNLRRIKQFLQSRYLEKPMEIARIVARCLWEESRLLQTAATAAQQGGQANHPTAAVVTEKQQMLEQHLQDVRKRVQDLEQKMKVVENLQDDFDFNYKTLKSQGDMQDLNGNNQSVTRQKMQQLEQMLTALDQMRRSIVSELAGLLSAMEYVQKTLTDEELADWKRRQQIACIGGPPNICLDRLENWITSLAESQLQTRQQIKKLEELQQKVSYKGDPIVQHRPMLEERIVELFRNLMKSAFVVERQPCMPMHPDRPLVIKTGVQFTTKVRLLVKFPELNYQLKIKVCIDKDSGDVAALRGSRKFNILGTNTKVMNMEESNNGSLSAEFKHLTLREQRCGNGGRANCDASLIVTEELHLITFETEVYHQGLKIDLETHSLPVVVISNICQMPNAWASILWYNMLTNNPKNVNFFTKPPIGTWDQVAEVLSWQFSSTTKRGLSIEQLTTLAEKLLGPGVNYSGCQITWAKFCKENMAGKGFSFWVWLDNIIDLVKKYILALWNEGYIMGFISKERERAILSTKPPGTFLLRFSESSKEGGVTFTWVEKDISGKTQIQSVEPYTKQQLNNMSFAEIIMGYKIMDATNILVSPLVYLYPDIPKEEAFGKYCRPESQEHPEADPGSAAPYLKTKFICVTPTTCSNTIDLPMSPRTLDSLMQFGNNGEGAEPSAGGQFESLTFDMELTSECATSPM

Regarding `Cc1ccccc1O`, the outcome in assay [1] is “inactive”; in [2], “inactive”; in [3] it was “inactive”; in assay [4] it was “inactive”; in assay [5], “inactive”; with TIMP1, TIMP1 (gene 7076) it was “inactive”. Moreover, the molecule was called inactive in assay [6], in assay [7], in assay [8], in [9], in [10] and in assay [11]. The molecule was called inactive in assay [12], in [13], in assay [14], in [15], in [16] and in [17].

As to `O=C(NC(=O)c1c(F)cccc1F)Nc1cc(Cl)c(OC(F)(F)C(F)F)c(Cl)c1`, the outcome in assay [18] is “inactive”; in assay [2], “inactive”; in [3] it was “inactive”; in [4], “inactive”; in assay [5], “inactive”; in the assay with TIMP1, TIMP1 (gene 7076), “inactive”. Also, the call in assay [6], in [8], in [9], in assay [10], in assay [12] and in assay [13] was inactive. Further, the result in assay [14], in [15], in [19], in assay [16] and in assay [17] was inactive. Besides, the AC50 in assay [1] and in assay [7] was 9.92 µM (active) in each case.

`C=CC(=O)NCNC(=O)C=C`: the call in assay [18], in assay [1], in assay [2], in assay [3], in assay [4] and in assay [5] was inactive. The outcome with TIMP1, TIMP1 (gene 7076) is “inactive”; in [6], “inactive”; in [7] it was “inactive”; in assay [8], “inactive”; in assay [9] it was “inactive”; in assay [10], “inactive”. The molecule was called inactive in assay [11], in [12], in assay [13], in [14], in [19] and in assay [16]. In assay [17], the call was inactive.

Turning to `CC(C)C(=O)OCC(C)(C)C(OC(=O)C(C)C)C(C)C` (centres undefined), the molecule was classed as inactive in [18], in assay [1], in assay [2], in [3], in [4] and in assay [5]. For the same molecule, the outcome with TIMP1, TIMP1 (gene 7076) was “inactive”; in [6], “inactive”; in assay [7] it was “inactive”; in assay [8], “inactive”; in assay [9] it was “inactive”; in [10], “inactive”. Further, the result in assay [12], in [13], in assay [15], in [16] and in assay [17] was inactive. Moreover, the AC50 in [19] was 46.4 µM (active).

The term AC50 denotes the concentration at which the activity in the assay is half-maximal.

The values above are taken from PubChem BioAssay (EPA / NIEHS).
